We go through 20 molecules from ChEMBL document CHEMBL5724796, “Tm Shift (DSF) assay results for EUbOPEN Chemogenomics Library” (2024).

What all share (conditions): Compound concentration 20.0 uM
Assay [1] deals with Tyrosine-protein kinase ABL1 (Homo sapiens) (UniProt P00519).
In assay [2] the target is Bromodomain-containing protein 4 (Homo sapiens) (UniProt O60885).
Assay [3] concerns the target Cyclin-dependent kinase 2 (Homo sapiens) (UniProt P24941).
For assay [4], the target named is Casein kinase I isoform delta (Homo sapiens) (UniProt P48730).
Casein kinase I isoform delta (Homo sapiens), sequence (P48730 whole entry, looked up, canonical isoform): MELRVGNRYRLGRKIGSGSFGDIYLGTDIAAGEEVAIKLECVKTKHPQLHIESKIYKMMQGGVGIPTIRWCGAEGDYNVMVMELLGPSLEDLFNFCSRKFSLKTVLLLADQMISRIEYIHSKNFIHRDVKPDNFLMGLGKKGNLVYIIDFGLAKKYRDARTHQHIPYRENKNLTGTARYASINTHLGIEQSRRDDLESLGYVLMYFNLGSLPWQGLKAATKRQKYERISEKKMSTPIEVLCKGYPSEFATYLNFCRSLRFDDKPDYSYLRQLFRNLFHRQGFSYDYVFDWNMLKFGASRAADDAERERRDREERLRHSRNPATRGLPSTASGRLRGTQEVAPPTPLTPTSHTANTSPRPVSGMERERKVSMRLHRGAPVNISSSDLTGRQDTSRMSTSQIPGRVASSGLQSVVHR
The target of assay [5] is Glycogen synthase kinase-3 beta (Homo sapiens) (UniProt P49841).
Glycogen synthase kinase-3 beta (Homo sapiens), sequence (P49841 whole entry, looked up): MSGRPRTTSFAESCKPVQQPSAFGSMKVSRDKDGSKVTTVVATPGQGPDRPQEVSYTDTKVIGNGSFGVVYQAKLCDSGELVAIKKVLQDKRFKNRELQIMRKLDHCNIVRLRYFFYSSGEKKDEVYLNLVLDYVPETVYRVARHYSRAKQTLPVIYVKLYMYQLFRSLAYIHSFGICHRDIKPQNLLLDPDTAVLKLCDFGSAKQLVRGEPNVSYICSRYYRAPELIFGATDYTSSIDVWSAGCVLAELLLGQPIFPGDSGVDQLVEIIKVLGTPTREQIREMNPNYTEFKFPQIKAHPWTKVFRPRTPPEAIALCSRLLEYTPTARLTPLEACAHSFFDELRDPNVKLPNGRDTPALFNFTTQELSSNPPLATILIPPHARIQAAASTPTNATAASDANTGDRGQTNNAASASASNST
Assay [6] addresses Mitogen-activated protein kinase 1 (Homo sapiens) (UniProt P28482).
For assay [7], the target named is T1, Aurora kinase A (Homo sapiens) (UniProt O14965).
T1 sequence (whole entry): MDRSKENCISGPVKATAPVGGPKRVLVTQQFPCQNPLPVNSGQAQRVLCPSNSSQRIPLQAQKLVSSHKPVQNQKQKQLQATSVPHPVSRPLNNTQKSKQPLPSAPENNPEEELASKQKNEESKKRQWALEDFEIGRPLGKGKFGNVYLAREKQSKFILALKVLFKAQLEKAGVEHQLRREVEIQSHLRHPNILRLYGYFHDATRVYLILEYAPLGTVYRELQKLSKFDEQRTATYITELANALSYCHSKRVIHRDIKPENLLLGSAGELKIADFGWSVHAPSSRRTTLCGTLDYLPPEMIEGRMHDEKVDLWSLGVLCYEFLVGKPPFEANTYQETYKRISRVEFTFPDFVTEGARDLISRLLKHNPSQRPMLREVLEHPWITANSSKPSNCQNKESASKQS

For assay [8], the target named is T2, Transcription intermediary factor 1-alpha (Homo sapiens) (UniProt O15164).
T2 sequence (whole entry): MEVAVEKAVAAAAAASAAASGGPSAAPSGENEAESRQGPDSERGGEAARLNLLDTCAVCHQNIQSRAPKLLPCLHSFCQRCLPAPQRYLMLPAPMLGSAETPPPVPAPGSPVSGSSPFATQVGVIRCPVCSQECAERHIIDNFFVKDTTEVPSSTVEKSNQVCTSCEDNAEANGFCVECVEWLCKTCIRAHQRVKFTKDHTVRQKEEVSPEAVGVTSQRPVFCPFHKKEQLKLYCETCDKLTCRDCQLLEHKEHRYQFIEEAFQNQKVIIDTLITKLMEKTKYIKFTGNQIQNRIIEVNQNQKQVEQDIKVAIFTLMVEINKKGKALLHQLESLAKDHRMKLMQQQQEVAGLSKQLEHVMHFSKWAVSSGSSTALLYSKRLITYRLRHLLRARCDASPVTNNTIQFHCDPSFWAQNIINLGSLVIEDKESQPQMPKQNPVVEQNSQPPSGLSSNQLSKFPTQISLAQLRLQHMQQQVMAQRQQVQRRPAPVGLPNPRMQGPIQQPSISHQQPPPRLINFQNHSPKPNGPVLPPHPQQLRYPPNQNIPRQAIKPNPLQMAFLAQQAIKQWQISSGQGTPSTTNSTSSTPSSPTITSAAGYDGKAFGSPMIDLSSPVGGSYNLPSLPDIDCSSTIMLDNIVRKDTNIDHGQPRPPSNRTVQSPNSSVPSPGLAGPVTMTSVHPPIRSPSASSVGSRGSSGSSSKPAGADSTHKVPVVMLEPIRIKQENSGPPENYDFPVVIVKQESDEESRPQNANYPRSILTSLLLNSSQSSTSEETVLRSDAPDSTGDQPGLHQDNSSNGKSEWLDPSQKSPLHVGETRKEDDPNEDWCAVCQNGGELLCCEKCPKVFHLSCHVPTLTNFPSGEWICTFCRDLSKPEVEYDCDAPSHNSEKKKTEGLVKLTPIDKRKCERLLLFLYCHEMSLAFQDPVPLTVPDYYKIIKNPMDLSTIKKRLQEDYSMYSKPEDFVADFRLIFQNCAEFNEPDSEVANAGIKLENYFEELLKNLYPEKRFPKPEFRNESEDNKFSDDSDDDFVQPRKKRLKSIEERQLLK

Mitogen-activated protein kinase 1 (Homo sapiens), sequence (P28482 whole entry): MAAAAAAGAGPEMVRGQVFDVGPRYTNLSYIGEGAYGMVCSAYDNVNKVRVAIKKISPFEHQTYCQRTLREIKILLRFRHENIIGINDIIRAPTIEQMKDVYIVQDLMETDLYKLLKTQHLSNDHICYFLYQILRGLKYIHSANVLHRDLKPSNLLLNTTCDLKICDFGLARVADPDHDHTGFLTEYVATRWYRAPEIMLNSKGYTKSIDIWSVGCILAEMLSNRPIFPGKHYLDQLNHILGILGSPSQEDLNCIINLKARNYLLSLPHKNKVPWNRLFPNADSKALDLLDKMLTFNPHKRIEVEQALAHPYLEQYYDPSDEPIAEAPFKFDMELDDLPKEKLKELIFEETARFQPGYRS
Tyrosine-protein kinase ABL1 (Homo sapiens), sequence (P00519 whole entry): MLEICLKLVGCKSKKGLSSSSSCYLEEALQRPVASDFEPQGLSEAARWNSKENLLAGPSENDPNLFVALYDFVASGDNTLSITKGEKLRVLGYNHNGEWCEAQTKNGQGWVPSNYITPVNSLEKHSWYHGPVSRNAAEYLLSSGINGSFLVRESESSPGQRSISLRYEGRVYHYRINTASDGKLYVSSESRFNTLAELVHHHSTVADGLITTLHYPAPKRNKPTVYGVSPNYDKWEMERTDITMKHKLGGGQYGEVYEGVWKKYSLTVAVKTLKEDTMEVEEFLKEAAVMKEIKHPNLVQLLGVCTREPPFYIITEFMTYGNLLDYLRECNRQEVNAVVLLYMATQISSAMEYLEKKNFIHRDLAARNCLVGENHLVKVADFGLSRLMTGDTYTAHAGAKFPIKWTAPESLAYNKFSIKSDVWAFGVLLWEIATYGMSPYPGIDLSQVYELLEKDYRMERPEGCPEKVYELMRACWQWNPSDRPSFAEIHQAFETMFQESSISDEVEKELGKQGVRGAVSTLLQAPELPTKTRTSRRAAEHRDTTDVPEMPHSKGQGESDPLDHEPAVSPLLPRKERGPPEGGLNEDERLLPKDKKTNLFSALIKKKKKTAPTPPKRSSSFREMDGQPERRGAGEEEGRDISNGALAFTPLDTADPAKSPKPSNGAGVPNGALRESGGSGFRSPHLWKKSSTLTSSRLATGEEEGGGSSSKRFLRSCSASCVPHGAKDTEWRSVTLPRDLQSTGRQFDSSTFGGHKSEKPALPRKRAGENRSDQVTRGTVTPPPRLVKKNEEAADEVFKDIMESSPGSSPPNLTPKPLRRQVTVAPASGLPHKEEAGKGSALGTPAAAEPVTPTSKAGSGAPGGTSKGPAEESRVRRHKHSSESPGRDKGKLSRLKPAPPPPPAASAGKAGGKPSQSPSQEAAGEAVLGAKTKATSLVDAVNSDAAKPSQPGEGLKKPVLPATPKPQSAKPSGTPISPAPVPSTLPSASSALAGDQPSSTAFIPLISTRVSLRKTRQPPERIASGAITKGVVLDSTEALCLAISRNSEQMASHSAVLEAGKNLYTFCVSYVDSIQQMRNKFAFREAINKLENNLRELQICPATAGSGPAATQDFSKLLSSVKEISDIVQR

On to `CCOc1ccc(S(=O)(=O)Nc2ccc(Cl)cc2C#Cc2cnc(C(=O)O)cc2OC)c2ncccc12`, for which the ΔTm is 0.04 °C in assay [1]; -2.23 °C in assay [2]; -0.26 °C in assay [3]; -7.02 °C in assay [4]; -2.42 °C in assay [5]; -0.03 °C in assay [6]. Further, the shift in melting temperature (ΔTm) is -2.9 °C in assay [7] and 0.7 °C in assay [8].

In the case of `CS(=O)(=O)c1ncn2c(NCc3c(F)ccc4c3CCO4)ncc(-c3ccc(C4CC4)nc3)c12`, the shift in melting temperature (ΔTm) in assay [1] is 0.63 °C; in assay [2], -3.29 °C; in assay [3] it was 0.06 °C; in assay [4] it was -0.23 °C; in assay [5] it was -0.29 °C; in assay [6], 0.08 °C. Moreover, the ΔTm in assay [7] was -2.48 °C; in assay [8], -0.37 °C.

On to `CCn1c(=O)c(C)cn(Cc2nnc(-c3ccc(F)c(OC)c3F)s2)c1=O`, for which the shift in melting temperature (ΔTm) in assay [1] is 0.22 °C; in assay [2] it was -0.83 °C; in assay [3], 0.23 °C; in assay [4] it was 0.22 °C; in assay [5], 0 °C; in assay [6], -4.56 °C. Moreover, the thermal shift (ΔTm) in assay [7] is -2.75 °C; in assay [8] it was -0.83 °C.

With `Cn1cc(NC(=O)c2cc(F)cc(F)c2)c(C(=O)NC2CCNCC2)n1`, the thermal shift (ΔTm) in assay [1] was 0.23 °C; in assay [2] it was -2.12 °C; in assay [3], -0.02 °C; in assay [4] it was 1.02 °C; in assay [5] it was -0.14 °C; in assay [6], -0.35 °C. Besides, the ΔTm was -0.65 °C in assay [7] and -0.68 °C in assay [8].

Take `C[C@H](NC(=O)[C@H](Cc1ccccc1)NC(=O)OCc1ccccc1)C(=O)CF`: the ΔTm in assay [1] is 0.31 °C; in assay [2] it was -2.33 °C; in assay [3] it was 0.15 °C; in assay [4] it was 0.19 °C; in assay [5] it was -0.61 °C; in assay [6], -0.19 °C. The figures for the ΔTm in assay [7] and in assay [8] were -0.86 °C and -1.01 °C, respectively.

As for `CC(=O)N1CCC(Nc2cc(C(=O)NC[C@H](O)CN3CCc4ccccc4C3)ncn2)CC1`, the shift in melting temperature (ΔTm) in assay [1] was 0.44 °C; in assay [2], -0.33 °C; in assay [3] it was 0.19 °C; in assay [4] it was 0.07 °C; in assay [5] it was 0.18 °C; in assay [6] it was 0.06 °C. Besides, the thermal shift (ΔTm) is -0.79 °C in assay [7] and -0.38 °C in assay [8].

As to `N#Cc1ccc(-c2c3n(c4cccnc24)CCN(C2CC2)C3=O)cc1F`, the ΔTm in assay [1] is 0.62 °C; in assay [2], -3.17 °C; in assay [3], 0.14 °C; in assay [4], -0.26 °C; in assay [5], 1.8 °C; in assay [6], 0.04 °C. Further, the thermal shift (ΔTm) in assay [7] is -2.3 °C; in assay [8] it was 0.73 °C.

Consider `N[C@@H](CCCCNC(=O)OCc1ccc([N+](=O)[O-])cc1)C(=O)N1CCCC1`, for which the ΔTm in assay [1] was 0.09 °C; in assay [2], -2.69 °C; in assay [3], 0.15 °C; in assay [4] it was -0.16 °C; in assay [5], -0.58 °C; in assay [6], 0.13 °C. Moreover, the figures for the shift in melting temperature (ΔTm) in assay [7] and in assay [8] were -1.1 °C and -0.07 °C, respectively.

Take `O=C(c1ccc2c(ccn2-c2ccc(F)cc2)c1)N1CC(N2CCN(C(=O)c3nccs3)CC2)C1`: the ΔTm in assay [1] is 0.62 °C; in assay [2], -3.81 °C; in assay [3], -1.22 °C; in assay [4] it was -0.29 °C; in assay [5] it was -1.59 °C; in assay [6], 0 °C. Further, the ΔTm is -3.69 °C in assay [7] and -0.34 °C in assay [8].

`Cc1ccc2[nH]c3c(c2c1)CCCC3C(N)=O` (stereo not given): the ΔTm in assay [1] is 0.45 °C; in assay [2], -2.26 °C; in assay [3], 0.06 °C; in assay [4], -0.29 °C; in assay [5] it was -0.37 °C; in assay [6], 0.52 °C. Moreover, the thermal shift (ΔTm) in assay [7] was -2.14 °C; in assay [8] it was -1.11 °C.

Consider `NC(=O)c1cc(F)cc2c1C(=O)N(C1CCN(C3CCC(F)(F)CC3)CC1)C2`, for which the shift in melting temperature (ΔTm) in assay [1] is 0 °C; in assay [2], -1.47 °C; in assay [3], 0.02 °C; in assay [4], 0.25 °C; in assay [5] it was -0.85 °C; in assay [6], 0.19 °C. In addition, the shift in melting temperature (ΔTm) in assay [7] was -1.86 °C; in assay [8] it was 1.35 °C.

With `Cc1cc(-c2ccccc2)cc(C(=O)NNS(=O)(=O)c2ccccc2)c1F`, the thermal shift (ΔTm) in assay [1] was 0.58 °C; in assay [2] it was -6.22 °C; in assay [3], -3.62 °C; in assay [4], 0.42 °C; in assay [5], -3.1 °C; in assay [6] it was 0 °C. Also, the ΔTm in assay [7] is -4.21 °C; in assay [8], -1.85 °C.

For `CCNC(=O)c1noc(-c2cc(C(C)C)c(O)cc2O)c1-c1ccc(CN2CCOCC2)cc1`, the ΔTm in assay [1] is 0.97 °C; in assay [2], -0.86 °C; in assay [3] it was 0.79 °C; in assay [4] it was 0.41 °C; in assay [5], 0.48 °C; in assay [6] it was -0.06 °C. Moreover, the thermal shift (ΔTm) in assay [7] was found to be 0.68 °C; in assay [8], 0.38 °C.

With `CCCN1CCN(c2ccc(C(=O)NC3(C(=O)NCC#N)CCCCC3)cc2)CC1`, the thermal shift (ΔTm) is 0.17 °C in assay [1]; -1.33 °C in assay [2]; 0.57 °C in assay [3]; 0.09 °C in assay [4]; -0.34 °C in assay [5]; -0.16 °C in assay [6]. In addition, the thermal shift (ΔTm) in assay [7] was -0.29 °C; in assay [8] it was -0.56 °C.

As to `Cc1cc(/N=N/c2ccc(S(=O)(=O)NC3CCCC3)cc2)c(N)cc1O`, the ΔTm in assay [1] worked out at 0.4 °C; in assay [2], 7.29 °C; in assay [3] it was 4.93 °C; in assay [4], 1.1 °C; in assay [5], 4.28 °C; in assay [6], 2.73 °C. Also, the ΔTm came to 0.42 °C in assay [7] and 2.48 °C in assay [8].

Regarding `Nc1ccccc1NC(=O)c1ccc(CNC(=O)OCc2cccnc2)cc1`, the thermal shift (ΔTm) is 0.63 °C in assay [1]; -1.69 °C in assay [2]; 0.81 °C in assay [3]; 0.33 °C in assay [4]; -0.75 °C in assay [5]; 0.21 °C in assay [6]. Besides, the shift in melting temperature (ΔTm) in assay [7] was 0.05 °C; in assay [8], -1.42 °C.

Regarding `O=C(Oc1cccc(F)c1OC(=O)c1cccc(O)c1)c1cccc(O)c1`, the thermal shift (ΔTm) in assay [1] was 0.98 °C; in assay [2] it was -0.67 °C; in assay [3] it was 0.91 °C; in assay [4], 0.57 °C; in assay [5] it was -0.64 °C; in assay [6] it was 0.41 °C. For the same molecule, the ΔTm is -0.91 °C in assay [7] and 1.67 °C in assay [8].

`Cc1c(CN2CCC(Nc3ncnc4sc(CC(F)(F)F)cc34)CC2)ccc2c1cc(C#N)n2Cc1cn[nH]c1`: the ΔTm in assay [1] is 0.97 °C; in assay [2], -1.35 °C; in assay [3] it was -0.07 °C; in assay [4], 1.61 °C; in assay [5] it was 0.28 °C; in assay [6], -7.35 °C. Further, the values for the shift in melting temperature (ΔTm) in assay [7] and in assay [8] were -1.51 °C and 0.6 °C, respectively.

Consider `N[C@@H](CCCCB(O)O)C(=O)O`, for which the ΔTm is 0.06 °C in assay [1]; 1.28 °C in assay [2]; 0.26 °C in assay [3]; -0.26 °C in assay [4]; -0.55 °C in assay [5]; 0.18 °C in assay [6]. In addition, the thermal shift (ΔTm) in assay [7] was -0.4 °C; in assay [8], -0.41 °C.

In the case of `COc1ccc([C@@H]2CNC(=O)C2)cc1OC1CCCC1`, the ΔTm in assay [1] was 0.51 °C; in assay [2], -3.17 °C; in assay [3] it was 0.13 °C; in assay [4], -0.19 °C; in assay [5] it was -0.23 °C; in assay [6] it was 0.08 °C. Moreover, the shift in melting temperature (ΔTm) is -2.43 °C in assay [7] and 0.65 °C in assay [8].
